Values joined by “and” are separate entries in the source; they are usually repeats but may differ in a detail not shown here. Equal values may be shown once. Active and inactive are the calls of the source. Rule for the calls: active = hit-call score of the fitted dose curve at least 0.9, where 1 is the maximum; inactive = score below 0.9.
These compounds were tested on Monocyte Chemoattractant Protein-1 (MCP1), CCL2 (gene 6347) (assay: BSK_IMphg_MCP1: BioMAP Diversity Plus: IMphg Assay for Monocyte Chemoattractant Protein-1 (MCP1) Biomarker Activity (AID 2284253)). Details: primary human endothelial cells with macrophages.
Experimental: BSK_IMphg is a cell-based, multiplexed-readout assay that uses venular endothelial cells and macrophages, a human vascular primary cell, with measurements taken at 24 hours after chemical dosing in a microplate: 96-well plate.BSK_IMphg_MCP1 is an assay component measured in the BSK_IMphg assay. It measures MCP-1 antibody related to regulation of gene expression using ELISA technology.Data from the assay component BSK_IMphg_MCP1 was analyzed at the endpoint, BSK_IMphg_MCP1, in the positive analysis fitting direction relative to DMSO as the negative control and baseline of activity. Using a type of binding reporter, gain or loss-of-signal activity can be used to understand protein changes. To generalize the intended target to other relatable targets, this assay endpoint is annotated to the 'cytokine' intended target family, where the subfamily is 'chemotactic factor'.
The levels of cell surface (or secreted, indicated by the prefix "s") biomarker endpoints were measured by ELISA. Overt cytotoxicity to cells in confluent adherent cultures (all systems other than the BT system) was assessed by measuring total protein levels using sulforhodamine B (SRB) staining in parallel cultures at the time of biomarker measurements, indicated as SRB endpoints. For proliferation assays for adherent cell types, individual cell types are cultured at sub-confluence and relative cell numbers quantified by SRB staining at time points optimized for each system (48 h: 3C and CASM3C systems; 72 h: BT and HDF3CGF systems; 96 h: SAg system). SRB was performed by staining cells with 0.1% SRB after fixation with 10% TCA and reading wells at 560 nm.Viability and proliferation of PBMC (T cells) was quantified by Alamar Blue reduction for the SAg and BT systems. For PBMC viability (referred to as PBMC Cytotoxicity within the assay endpoint names), cells were plated (75,000/well in a 96-well plate) and then chemical samples added for 1 h before addition of activators, SEB and TSST-1 (20 ng/mL final concentration each). Cells were incubated for 90 h. Then, Alamar Blue (20 uL/well) (Invitrogen, Cat DAL1100) was added for 6 h, and the plates were read with a fluorescence microplate reader at 546/580 nm (excitation/emission). For PBMC proliferation, cells were plated and activated as above but incubated for only 16 h prior to addition of Alamar Blue. Plates were read after 6 h.
With `O=P(O)(O)CCC(F)(F)C(F)(F)C(F)(F)C(F)(F)C(F)(F)C(F)(F)C(F)(F)C(F)(F)F` the outcome was “inactive”. For `O=P(O)(O)CCC(F)(F)C(F)(F)C(F)(F)C(F)(F)C(F)(F)C(F)(F)F`, the outcome was “inactive”. In the case of `OCC(F)(F)C(F)(F)C(F)(F)C(F)(F)C(F)(F)C(F)(F)C(F)(F)C(F)(F)C(F)(F)C(F)(F)C(F)(F)F`, the outcome is reported as “inactive”. `O=C(CC(=O)C(F)(F)C(F)(F)C(F)(F)F)c1cccs1` was tested, and the AC50 was 27.7 µM (active) and 25.5 µM (active). `CN(CCO)S(=O)(=O)C(F)(F)C(F)(F)C(F)(F)C(F)(F)C(F)(F)C(F)(F)C(F)(F)C(F)(F)F` was tested, and the outcome was “inactive”. With `O=C(O)CCC(F)(F)C(F)(F)C(F)(F)C(F)(F)C(F)(F)C(F)(F)F` the outcome was “inactive”. For `C=CC(=O)OCCC(F)(F)C(F)(F)C(F)(F)C(F)(F)C(F)(F)C(F)(F)C(F)(F)C(F)(F)F`, the outcome was “inactive”. With `O=S(=O)(O)C(F)(F)C(F)(F)C(F)(F)C(F)(F)C(F)(F)C(F)(F)C(F)(F)C(F)(F)C(F)(F)C(F)(F)F` the outcome was “inactive”. With `CN(Cc1cnc2nc(N)nc(N)c2n1)c1ccc(C(=O)N[C@@H](CCC(=O)O)C(=O)O)cc1` the outcome was “inactive”. For `O=C(O)C(F)(F)OC(F)(F)C(F)(F)OC(F)(F)C(F)(F)OC(F)(F)C(F)(F)C(F)(F)C(F)(F)F`, the AC50 was 38.2 µM (active) and 24 µM (active). `O=C(O)CCC(F)(F)C(F)(F)C(F)(F)C(F)(F)C(F)(F)F` was tested, and the outcome was “inactive”.
